Measurements: PubChem BioAssay (NCI)
Several values for one entry are separate records, joined by “and”; a condition that tells them apart may be missing. Identical values can stand only once. Compounds without any hit were thinned out: in the full panel of roughly 83,000, 20% have a hit.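 Percent growth is the endpoint: 0 to 100 indicates growth inhibition (40 means 60% inhibition), 0 means no net growth, and negative values indicate cell death.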 Activity calls are given as the source filed them. How the source made its calls: active means growth percent below 10; inactive means the rest.

Columns and labels:
Experiment in all cases: NCI-60 one-dose screen, 48 h (100 = growth as untreated, 0 = no growth, -100 = all killed)
Settings in all cases: 10 µM unless noted
[1] = test system: HCT-15 colon
[2] = test system: HT29 colon
[3] = test system: SNB-75 CNS
[4] = test system: SNB-19 CNS
[5] = test system: U251 CNS
[6] = test system: PC-3 prostate
[7] = test system: SK-MEL-5 melanoma
[8] = test system: UACC-62 melanoma
[9] = test system: LOX IMVI melanoma
[10] = test system: SK-MEL-28 melanoma

Measured: growth

C/C=C(\C)C(=O)N[C@H]1CC[C@]2(C)C3CC[C@@]4(C)C(CC[C@@H]4C(C)N(C)C)C3CCC2[C@H]1OC(C)=O (stereo not given in full)
active: [1] -78.4% | [2] -68.4% | [3] -50% | [4] -58.7% | [5] -66.1% | [6] 0.354% | [7] -100% | [8] -51.7% | [9] -78.8% | [10] -97.5%

CCCCC1COc2cccc3c2N1C=C/C3=C\C(=O)N(C)c1cccc(Cl)c1 (stereo not given)
inactive: [1] 99.4% | [2] 109% | [3] 93% | [4] 91.5% | [5] 101% | [6] 89.6% | [7] 102% | [8] 85.9% | [9] 99% | [10] 104%

O=C(CN1C(=O)S/C(=C\C(Cl)=C\c2ccccc2)C1=O)NCCCn1ccnc1
inactive: [2] 10.5% | [3] 32% | [4] 57.5% | [5] 45.6% | [6] 45.8% | [7] 64.1% | [8] 18.8% | [10] 12.4%
active: [1] 1.15% | [9] -52.3%

CCCN1C(=O)/C(=c2\sc3n(c2=O)C2C(NN=3)N(CC)C(=O)N2CC)c2ccccc21 (stereo not given)
active: [2] 3.33%
inactive: [1] 12.5% | [3] 17.2% | [4] 27.7% | [5] 17.6% | [6] 32.9% | [7] 14.3% | [8] 24.7% | [9] 17.1% | [10] 48.1%

[2H]C([2H])([2H])Oc1cc(F)ccc1/C=C/C(=O)/C=C(/C=C/c1ccc(F)cc1OC([2H])([2H])[2H])OB(F)F
active: [9] 2.12%
inactive: [1] 25.3% | [2] 32.4% | [3] 81.1% | [4] 56.9% | [5] 31.7% | [6] 43.8% | [7] 30.6% | [8] 20.9% | [10] 29.5%

COc1ccc(Oc2nc(Nc3ccc(N4CCOCC4)cc3)ncc2NC(=O)c2cccc(C(F)(F)F)c2)cc1
inactive: [1] 58.6% | [2] 42.2% | [3] 82.3% | [4] 87.5% | [5] 69.3% | [6] 53.7% | [7] 92.2% | [8] 78.4% | [9] 52.4% | [10] 99.5%

C[C@@H]1O[C@@H](O[C@H]2[C@@H](OC(=O)[C@]34CCC(C)(C)C[C@H]3C3=CC[C@@H]5[C@@]6(C)C[C@H](O)[C@H](O[C@@H]7O[C@H](CO)[C@@H](O)[C@H](O)[C@H]7O)[C@@](C)(CO)[C@@H]6CC[C@@]5(C)[C@]3(C)C[C@H]4O)OC[C@@H](O)[C@@H]2O)[C@H](O)[C@H](O[C@@H]2OC[C@@H](O)[C@H](O[C@@H]3OC[C@](O)(CO)[C@H]3O[C@@H]3OC[C@@H](O)[C@H](O)[C@H]3O)[C@H]2O)[C@H]1O[C@@H]1OC[C@](O)(CO)[C@H]1O
inactive: [1] 86.4% | [2] 60.3% | [3] 92.6% | [4] 80.7% | [5] 42% | [6] 66% | [7] 88.3% | [8] 79.2% | [9] 81.3%
active: [10] 9.31%

O=C(NNc1ccccc1)c1ncc[nH]1
inactive: [1] 34.8% | [2] 54.9% | [3] 85.2% | [4] 96.5% | [5] 78.6% | [6] 71.9% | [7] 85% | [8] 10.9% | [10] 40.7%
active: [9] 1.27%

C[C@@H]1CC[C@@H]2[C@@H]1[C@H](OC(=O)/C=C/c1ccccc1)[C@]1(c3ccccc3)C[C@@H](NC(=O)CO)[C@@]2(C)O1
inactive: [1] 91.7% | [2] 109% | [3] 88% | [4] 96.2% | [5] 88.9% | [6] 78.9% | [7] 97.9% | [8] 71.7% | [9] 96.1% | [10] 103%

CN1CCN(C(=O)OCc2nc3c(N4CCOCC4)nc(Cl)nc3n2C)CC1
inactive: [4] 57.9%
active: [1] -55.4% | [2] -67.7% | [3] -21.7% | [5] -14.1% | [6] -16.9% | [7] -12.8% | [8] -78% | [9] -96.2% | [10] -95.5%

Cc1nc(Nc2ncc(C(=O)Nc3c(C)cccc3Cl)s2)cc(N2CCN(CCO)CC2)n1
inactive: [1] 32.5% and 21.3% | [4] 68.7% and 40.1% | [5] 57.6% and 37.2% | [6] 54.1% and 40.7% | [7] 66.6% and 53.8% | [8] 55.3% and 34.9% | [10] 64% and 36%
active: [2] 5.06% and -19.7% | [3] -32.6% and -35.7% | [9] -66.3% and -93.8%

CCOC(=O)C1=C(C)N=C2SC=C(c3ccc(F)cc3)N2[C@H]1c1cn(-c2ccccc2)nc1-c1ccc(Cl)cc1
inactive: [1] 92.9% | [2] 101% | [3] 78.2% | [4] 92.1% | [5] 88% | [6] 80.7% | [7] 96.4% | [8] 81.6% | [9] 95.7% | [10] 106%

Nc1nc(Nc2cccnc2)sc1C(=O)c1ccccc1F
inactive: [1] 27.7% | [2] 35.9% | [3] 30.3% | [4] 43.1% | [5] 42% | [6] 43.2% | [7] 30.1% | [8] 42.4% | [9] 29.8% | [10] 65.9%

N#Cc1ccccc1-c1ccc(Cn2c(-c3cscn3)nc3c(Cl)cccc32)cc1
inactive: [1] 77.9% | [2] 71% | [3] 78% | [4] 88.5% | [5] 79.1% | [6] 54.4% | [7] 55.3% | [8] 75% | [9] 65.7% | [10] 105%

C=C[C@]1(C)C=C2CC[C@@H]3C(C)(C)C(=O)CC[C@@]3(C)[C@@H]2CC1
inactive: [1] 106% | [2] 102% | [3] 90.5% | [4] 108% | [5] 98.5% | [6] 98.8% | [7] 109% | [8] 97.9% | [9] 99.5% | [10] 113%

Nc1nc2c(s1)CCc1cn(S(=O)(=O)c3ccccc3)cc1-2
inactive: [1] 98.3% and 99.3% | [2] 106% | [3] 80.5% and 89.9% | [4] 94.6% and 97% | [5] 80.3% and 97.7% | [6] 75.6% and 84.4% | [7] 90.1% and 95% | [8] 79.4% and 96.3% | [9] 84.1% and 104% | [10] 113% and 104%

Clc1ccc2c(c1)N(c1ncnc3ccc(-c4cnc5[nH]ccc5c4)cc13)CC2
active: [2] 3.75% | [3] 3.69%
inactive: [1] 14.4% | [4] 38.3% | [5] 41.3% | [6] 28.2% | [7] 32.7% | [8] 29.3% | [9] 13.4% | [10] 36%

COc1cc(-c2nc3occn3c2-c2ccnc(NCCCNS(=O)(=O)c3ccc(O)cc3)n2)ccc1F
inactive: [1] 114% | [2] 66.4% | [3] 97.6% | [4] 124% | [5] 108% | [6] 94.6% | [7] 62.8% | [8] 21% | [9] 55.6% | [10] 27.7%

NC(=O)c1c(NC(=O)/C=C/c2cccs2)sc2c1CCC(=O)C2
inactive: [1] 13.1% | [2] 15.8% | [3] 56.5% | [4] 64.5% | [5] 22.2% | [6] 13.4% | [7] 24.4% | [8] 16.9% | [9] 18.4% | [10] 41.8%

CC/C=C\C/C=C\C[C@H](O)C/C=C1/C(=O)C=C[C@@H]1C/C=C\CCCC(=O)OC
inactive: [3] 53.3% | [4] 20.2%
active: [1] -25.8% | [2] -25.4% | [5] -73.3% | [6] -36.6% | [7] -94.9% | [8] -56% | [9] -80.5% | [10] -38%

O=C(O)c1ccccc1Cc1ccc(F)c2ccccc12
inactive: [1] 108% and 99.4% | [2] 116% and 107% | [3] 93.6% and 77.4% | [4] 101% and 104% | [5] 115% and 104% | [6] 120% and 90.7% | [7] 96.2% and 102% | [8] 101% and 106% | [9] 100% and 98.9% | [10] 105%

Nn1c(-c2ccc(Cl)cc2)nc2c(-c3ccc(Cl)cc3)nc3ccc(Cl)cc3c2c1=O
inactive: [1] 58.2% | [4] 28.2% | [6] 36.6% | [7] 52.5% | [8] 30.3% | [9] 20.2%
active: [2] 7.88% | [3] -51.4% | [5] -63.5% | [10] -67.2%
